Records with an inconclusive call do not appear. A number with no mark means an inactive call. Active and inactive are the calls of the source. Calls come from the whole dose curve; as a rule, active = well fitted curve in the direction sought with a large enough effect; inconclusive = small, poorly fitted or top-dose-only effect, or another doubt; inactive = no such curve, though single readings can be large; an effect the other way counts as inactive or inconclusive. Where a SMILES comes first, the peptide text is derived from it. [ ]: non-standard residue; d: D form. ξ: configuration not given here. ξLac(3-iPr) = CC(C)CC(O)C(=O)O; NMeV = CN[CH](C(=O)O)C(C)C; βAla = NCCC(=O)O
Tested on: not listed separately
Assay: Primary qHTS for inhibitors of nuclear receptor binding SET domain protein 2 (NSD2) in an RCH-ACV wild type WT cells (2C) (AID 1645877); note: nearly all actives have a fitted effect of over 70% in size
Conditions: RCH-ACV (leukaemia line) NSD2 WT (2C) viability, CellTiter-Glo, 72 h; series mostly up to 44.9 µM; activity change, negative = cell killing: at the top concentration
In the case of `CC(=O)c1c(O)cc(O[C@@H]2O[C@H](CO)[C@@H](O)[C@H](O)[C@H]2O)cc1O`, the “activity change, negative = cell killing” value is reported as -12.6%. With `C=CC[C@]12C[C@@H](OC)C(=O)C(OC)=C1O[C@@H](c1cc(OC)c3c(c1)OCO3)[C@@H]2C` the “activity change, negative = cell killing” value was 0.378% [at 17.3 µM]. In the case of `C[C@]12C=C[C@@]3(CCC4[C@](C)(CO)CCC[C@@]4(C)C3CC1)C2` (some centres not stated), the “activity change, negative = cell killing” value is reported as -6.14%.

Biological target: Glutathione peroxidase 1 (Homo sapiens) (UniProt P07203)
Sequence (P07203 whole entry, looked up): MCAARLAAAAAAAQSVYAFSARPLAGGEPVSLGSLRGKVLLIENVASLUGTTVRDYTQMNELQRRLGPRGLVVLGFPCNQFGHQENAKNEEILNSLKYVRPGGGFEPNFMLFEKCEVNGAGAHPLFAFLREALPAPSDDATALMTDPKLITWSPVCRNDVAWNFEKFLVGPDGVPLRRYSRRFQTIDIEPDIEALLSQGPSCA
Assay: Primary qHTS Assay for Inhibitors of Recombinant Selenoprotein Glutathione Peroxidase 1 (GPX1) (AID 1845191); note: nearly all actives have a fitted effect of over 65% in size; note: potency is the fitted concentration of half-maximal effect
Conditions: recombinant GPX1, GR-coupled NADPH fluorescence, 15 min; series mostly up to 48.8 µM; activity, negative = inhibition: at the top concentration
How it was run: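 NADPH consumption tracked by fluorescence at 340/450 nm between t=0 and t=15 min, room temperature. Final mix: 10 nM GPX1, 100 nM glutathione reductase, 1 mM GSH, 0.5 mM NADPH, 0.5 mM cumene hydroperoxide, 0.01% BSA; 30 min compound–enzyme preincubation.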
For `O=C(O[C@H]1[C@@H]2C[C@@H]3OC[C@](O)([C@@H]1Cl)[C@H]2C(O[C@@H]1O[C@H](CO)[C@@H](O)[C@H](O)[C@H]1O)O3)c1ccc(O)c(O)c1` (some centres not stated), the “activity, negative = inhibition” value was -17.8% [at 27.7 µM]. For `CCn1cc(NC(=S)Nc2cc(Cl)ccc2OC)c(C(N)=O)n1`, the “activity, negative = inhibition” value was -2%. In the case of `CC1=CC(=O)C(=C(C)C)CC2C1CCC2(C)O` (configuration not stated), the “activity, negative = inhibition” value is reported as -14.2%. In the case of `CC1(C)C2CC=C(COC3OC(COC4OCC(O)(CO)C4O)C(O)C(O)C3O)C1C2` (configuration not stated), the “activity, negative = inhibition” value is reported as 0.232% [at 27.7 µM]. In the case of `C=C(C(=O)O)C1CCC2(C)CCC(O)C(=C)C2C1` (configuration not stated), the “activity, negative = inhibition” value is reported as -0.485%. With `C[C@@H]1O[C@@H](O[C@H]2[C@H](OC(=O)[C@]34CCC(C)(C)C[C@H]3C3=CCC5[C@@]6(C)C[C@H](O)[C@H](O[C@@H]7O[C@H](CO)[C@@H](O)[C@H](O)[C@H]7O)[C@@](C)(CO)C6[C@H](O)C[C@@]5(C)[C@]3(C)CC4)OC[C@H](O)[C@@H]2O)[C@H](O)[C@H](O)[C@H]1O[C@@H]1OC[C@@H](O)[C@H](O[C@@H]2OC[C@](O)(CO)[C@H]2O)[C@H]1O` (some centres not stated) the outcome was “inactive [at 9.52 µM]”. For `CC12CCC(OC3OC(CO)C(O)C(OC4OC(CO)C(O)C(O)C4O)C3O)CC1CCC1C2CCC2(C)/C(=C3/COC(=O)C3)CCC12O` (configuration not stated), the “activity, negative = inhibition” value was -10.1% [at 15.3 µM]. In the case of `O=C(c1ccc2nccnc2c1)N1CCCCC1`, the “activity, negative = inhibition” value is reported as -3.05%. In the case of `C[C@@H]1CC[C@]2(C(=O)O[C@@H]3O[C@H](CO)[C@@H](O)[C@H](O)[C@H]3O)CC[C@]3(C)C(=CCC4[C@@]5(C)C[C@@H](O)[C@H](O)[C@](C)(C(=O)O)C5CC[C@]43C)[C@@H]2[C@]1(C)O` (some centres not stated), the “outcome” value is reported as “inactive [at 15.3 µM]”. For `O=C(O[C@H]1[C@@H]2C=CO[C@@H](O[C@@H]3O[C@H](CO)[C@@H](O)[C@H](O)[C@H]3O)[C@@H]2[C@@]2(CO)O[C@@H]12)c1ccccc1`, the “activity, negative = inhibition” value was -6.54% [at 27.7 µM]. For `C[C@H](C/C=C/C(C)(C)O)[C@H]1CC[C@@]2(C)[C@@H]3[C@@H](O[C@@H]4O[C@H](CO)[C@@H](O)[C@H](O)[C@H]4O)C=C4C(CC[C@H](O)C4(C)C)[C@]3(C=O)CC[C@]12C` (some centres not stated), the “activity, negative = inhibition” value was -19.7% [at 15.3 µM]. For `C[C@@H]1C(=O)O[C@H]2[C@H](O)C34[C@H]5C[C@@H](C(C)(C)C)C36[C@@H](OC(=O)[C@@H]6O)O[C@@]4(C(=O)O5)[C@@]12O` (some centres not stated), the “outcome” value was “inactive [at 27.7 µM]”. In the case of `C=C(C)C1CC[C@]2(C(=O)O)CC[C@]3(C(=O)O)[C@H](CCC4[C@@]5(C)CC[C@H](O)C(C)(C)C5CC[C@]43C)C12` (some centres not stated), the “activity, negative = inhibition” value is reported as -15.2% [at 27.7 µM]. With `CCOc1cc(C)c(Cl)cc1S(=O)(=O)n1cnc2ccccc21` the “outcome” value was “inactive [at 27.7 µM]”. With `CC(O)CO[C@@H]1O[C@H](CO)[C@@H](O)[C@H](O)[C@H]1O` (some centres not stated) the “outcome” value was “inactive”. In the case of `CC1C=CC2CCCCC2C1CCC1CC(O)CC(=O)O1` (configuration not stated), the “activity, negative = inhibition” value is reported as -17.7%. For `CC(C)CC1OC(=O)C2CCCN2C(=O)CCNC(=O)C(Cc2ccccc2)NC(=O)C(C(C)C)N(C)C(=O)C(C(C)C)N(C)C1=O` (configuration not stated) (cyclo([ξLac(3-iPr)][NMeV][NMeV]F[βAla]P); configuration not given here), the “activity, negative = inhibition” value was 1.63% [at 15.3 µM]. In the case of `C[C@@]12C[C@]3(O)O[C@H](O1)[C@]1(COC(=O)c4ccccc4)[C@H]3C[C@@]12O[C@@H]1O[C@H](CO)[C@@H](O)[C@H](O)[C@H]1O`, the “outcome” value is reported as “inactive [at 27.7 µM]”. With `O=C(O)/C=C/c1cc2c(cc1O[C@@H]1O[C@H](CO)[C@@H](O)[C@H](O)[C@H]1O)OCO2` the “activity, negative = inhibition” value was -12.5% [at 27.7 µM]. For `COc1cc2c(cc1O)[C@H](c1ccc(O[C@@H]3O[C@H](CO)[C@@H](O)[C@H](O)[C@H]3O)c(OC)c1)[C@@H](CO)[C@](O)(CO)C2`, the “outcome” value was “inactive [at 27.7 µM]”. In the case of `CC(=O)C12OC(C)(C)OC1CC1C3CCC4=CC(=O)C=CC4(C)C3(F)C(O)CC12C` (configuration not stated), the “activity, negative = inhibition” value is reported as 4.1%. For `C=C[C@@](C)(O)CC/C=C(\C)C(=O)O[C@@H]1[C@@H]2O[C@]2(C)[C@H]2[C@H](O[C@@H]3O[C@H](CO)[C@@H](O)[C@H](O)[C@H]3O)OC=C[C@@]12O`, the “activity, negative = inhibition” value was -13.6% [at 27.7 µM]. With `C=CC1(C)C=C2CCC3C(C)(C)C(O[C@@H]4O[C@@H](CO)[C@H](O)[C@H]4O)CCC3(C)C2CC1O[C@@H]1O[C@H](C)[C@H](O)[C@H](O)[C@H]1O` (some centres not stated) the “activity, negative = inhibition” value was -4.22% [at 27.7 µM]. For `CC(=O)OC1C(OC(=O)c2ccccc2)C2C(C)(C)CC(=O)CC2(C)C23CCC(C)(C2)C(O)CC13` (configuration not stated), the “activity, negative = inhibition” value was -19.1% [at 27.7 µM]. In the case of `O=C(O)c1ccc(OC2OC(CO)C(O)C(O)C2O)cc1` (configuration not stated), the “activity, negative = inhibition” value is reported as 0.815%. `CC(C)=CCC/C(C)=C/CC/C(C)=C/COC1OC(COC2OCC(OC3OCC(O)C(O)C3O)C(O)C2O)C(O)C(OC2OC(C)C(OC3OC(C)C(OC4OCC(OC5OC(C)C(O)C(O)C5O)C(O)C4O)C(O)C3O)C(O)C2O)C1O` (configuration not stated) gave an activity, negative = inhibition of 1.32% [at 9.52 µM]. In the case of `Nc1nc2c(c(=O)[nH]1)C[C@@H](CCc1ccc(C(=O)N[C@@H](CCC(=O)O)C(=O)O)cc1)CN2`, the “activity, negative = inhibition” value is reported as 0.813%. In the case of `O=C(O)CC(=O)OC[C@H]1O[C@@H](Oc2ccc3c(c2)OC[C@H]2c4cc5c(cc4O[C@@H]32)OCO5)[C@H](O)[C@@H](O)[C@@H]1O`, the “activity, negative = inhibition” value is reported as -12.2% [at 27.7 µM]. In the case of `CC(O)CCC1C(CO[C@@H]2O[C@H](CO)[C@@H](O)[C@H](O)[C@H]2O)CC(O)CC1(C)C` (some centres not stated), the “outcome” value is reported as “inactive [at 27.7 µM]”. With `O=C1NC(=O)C(c2cn3c4c(cccc24)CCC3)C1c1c[nH]c2ccccc12` (configuration not stated) the “activity, negative = inhibition” value was -8.95%. For `C=C1[C@H](OC(C)=O)[C@H]2[C@@H](OC(C)=O)[C@](C)(OC(C)=O)C[C@]2(OC(C)=O)C(=O)[C@H](C)/C=C/C(C)(C)C(=O)[C@H](OC(=O)C(C)CC)[C@H]1OC(C)=O` (some centres not stated), the “activity, negative = inhibition” value was -19.5% [at 15.3 µM]. For `COC(=O)CC(O)CC(O)/C=C/c1c(C)ccc2c1C(O)CC(C)C2` (configuration not stated), the “activity, negative = inhibition” value was -0.699% [at 27.7 µM]. In the case of `COc1ccc(CN2C(=O)C(=O)c3cc(S(=O)(=O)N4CCC[C@H]4COc4cccnc4)ccc32)cc1`, the Potency is reported as 22.7 µM (active). For `C/C(=C\CCC(C)CCO)C(=O)O[C@@H]1[C@@H](O)[C@H](OC2OC=C(C(=O)O)C3CCC(C)(O)C23)O[C@H](CO)[C@H]1O` (some centres not stated), the “activity, negative = inhibition” value was -16.8% [at 27.7 µM]. In the case of `N=c1nc2n(cc1F)C1OC(CO)C(O)C1O2` (configuration not stated), the “activity, negative = inhibition” value is reported as -10.9%. For `CC1=C(C(=O)O)/C(=C\CO[C@@H]2O[C@H](CO)[C@@H](O)[C@H](O)[C@H]2O)C(OC(=O)/C=C\c2ccc(O)cc2)C1` (some centres not stated), the “activity, negative = inhibition” value was -17.2% [at 27.7 µM]. In the case of `CC(=O)c1c(O)cc(O[C@@H]2O[C@H](CO)[C@@H](O)[C@H](O)[C@H]2O)cc1O`, the “outcome” value is reported as “inactive [at 27.7 µM]”. In the case of `C=CC[C@]12C[C@@H](OC)C(=O)C(OC)=C1O[C@@H](c1cc(OC)c3c(c1)OCO3)[C@@H]2C`, the “activity, negative = inhibition” value is reported as -6.87% [at 27.7 µM]. With `C[C@]12C=C[C@@]3(CCC4[C@](C)(CO)CCC[C@@]4(C)C3CC1)C2` (some centres not stated) the “activity, negative = inhibition” value was -14%.

Reference: PubChem BioAssay (NCATS)
% is set by controls: 0 for no effect and ±100 for the full control effect.
